Test results reported in PubChem BioAssay.
Calls of active or inactive are those of the source.

Assays:
[1] = test system: PRMT1 (protein arginine N-methyltransferase 1); assay: small molecules binding arginine methyltransferase PRMT1 – biochemical, small-molecule microarray, 635 nm fluorescence, primary screen (AID 1088); settings: higher = more signal;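 note: binding of Prmt1 protein to compounds spotted on small-molecule microarray slides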
[2] = growth effects on S. cerevisiae YJM789 – YJM789 clinical isolate, OD600, 24 h, basal, primary screen (AID 1089); settings: higher = more signal, called active from +8 up or from −8 down;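 note: growth of clinical yeast isolate S. cerevisiae YJM 789 seeded 1000 cells per well; test concentration not given here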
[3] = S. pombe growth modifiers, basal conditions – strain 972, OD600, 24 h, no modulator, primary screen (AID 1090);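 note: basal condition with compound alone and no growth modifier present; test concentration not given here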; settings: S. pombe 972 growth, higher = more signal, called active from +8 up or from −8 down
[4] = budding yeast growth modifiers under rapamycin – strain BY4716, OD600, 96 h, primary screen (AID 1091); note: test concentration not given here; settings: S. cerevisiae BY4716 + rapamycin, higher = more signal, called active from +8 up or from −8 down
[5] = target: Torsin-1A-interacting protein 2 (Homo sapiens) (UniProt Q8NFQ8); assay: small molecules binding lysate-expressed LULL1 – cell lysate, human LULL1 lysate, 635/667 nm fluorescence, primary screen (AID 1092); settings: small-molecule microarray, hLULL1 lysate binding, 635 nm fluorescence; higher = more signal;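 note: probe is lysate of COS7 cells overexpressing human LULL1; score merges per-feature 667 nm fluorescence with signal-to-noise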
[6] = optical density change of DRC41 E. coli – strain DRC41, OD650, 24 h, E. coli filamentation project, primary screen (AID 1093);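 note: MC1000 strain lacking acrAB efflux and sulA so SOS filamentation is blocked; test concentration not given here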; settings: E. coli DRC41 growth, higher = more signal, called active from +8 up or from −8 down
[7] = probe aLefty2 binding to arrayed compounds – biochemical, biotinylated probe, 635/667 nm fluorescence, primary screen (AID 1094); settings: small-molecule microarray, higher = more signal;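 note: score merges spot fluorescence near 667 nm with spot signal-to-noise ratio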
[8] = test system: Noggin (protein binding on small-molecule microarray); assay: small molecules binding Noggin protein – biochemical, 635/667 nm fluorescence, primary screen (AID 1095); settings: 635 nm fluorescence, higher = more signal;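 note: score merges 667 nm feature fluorescence with signal to noise over triplicate slides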
[9] = target: Neurogenic locus notch homolog protein 3 (Homo sapiens) (UniProt Q9UM47); assay: small molecules binding NOTCH3 protein – biochemical, 635/667 nm fluorescence, primary screen (AID 1096); settings: small-molecule microarray, 635 nm fluorescence, higher = more signal
[10] = probe aEGFR binding to arrayed compounds – biochemical, biotinylated probe, 635/667 nm fluorescence, primary screen (AID 1097); settings: small-molecule microarray, higher = more signal;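 note: probe is a biotinylated anti-EGFR antibody binding compounds printed on slides; score combines fluorescence near 667 nm and signal to noise of each spot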

Chain of Neurogenic locus notch homolog protein 3 (Homo sapiens) (Q9UM47 whole entry, looked up): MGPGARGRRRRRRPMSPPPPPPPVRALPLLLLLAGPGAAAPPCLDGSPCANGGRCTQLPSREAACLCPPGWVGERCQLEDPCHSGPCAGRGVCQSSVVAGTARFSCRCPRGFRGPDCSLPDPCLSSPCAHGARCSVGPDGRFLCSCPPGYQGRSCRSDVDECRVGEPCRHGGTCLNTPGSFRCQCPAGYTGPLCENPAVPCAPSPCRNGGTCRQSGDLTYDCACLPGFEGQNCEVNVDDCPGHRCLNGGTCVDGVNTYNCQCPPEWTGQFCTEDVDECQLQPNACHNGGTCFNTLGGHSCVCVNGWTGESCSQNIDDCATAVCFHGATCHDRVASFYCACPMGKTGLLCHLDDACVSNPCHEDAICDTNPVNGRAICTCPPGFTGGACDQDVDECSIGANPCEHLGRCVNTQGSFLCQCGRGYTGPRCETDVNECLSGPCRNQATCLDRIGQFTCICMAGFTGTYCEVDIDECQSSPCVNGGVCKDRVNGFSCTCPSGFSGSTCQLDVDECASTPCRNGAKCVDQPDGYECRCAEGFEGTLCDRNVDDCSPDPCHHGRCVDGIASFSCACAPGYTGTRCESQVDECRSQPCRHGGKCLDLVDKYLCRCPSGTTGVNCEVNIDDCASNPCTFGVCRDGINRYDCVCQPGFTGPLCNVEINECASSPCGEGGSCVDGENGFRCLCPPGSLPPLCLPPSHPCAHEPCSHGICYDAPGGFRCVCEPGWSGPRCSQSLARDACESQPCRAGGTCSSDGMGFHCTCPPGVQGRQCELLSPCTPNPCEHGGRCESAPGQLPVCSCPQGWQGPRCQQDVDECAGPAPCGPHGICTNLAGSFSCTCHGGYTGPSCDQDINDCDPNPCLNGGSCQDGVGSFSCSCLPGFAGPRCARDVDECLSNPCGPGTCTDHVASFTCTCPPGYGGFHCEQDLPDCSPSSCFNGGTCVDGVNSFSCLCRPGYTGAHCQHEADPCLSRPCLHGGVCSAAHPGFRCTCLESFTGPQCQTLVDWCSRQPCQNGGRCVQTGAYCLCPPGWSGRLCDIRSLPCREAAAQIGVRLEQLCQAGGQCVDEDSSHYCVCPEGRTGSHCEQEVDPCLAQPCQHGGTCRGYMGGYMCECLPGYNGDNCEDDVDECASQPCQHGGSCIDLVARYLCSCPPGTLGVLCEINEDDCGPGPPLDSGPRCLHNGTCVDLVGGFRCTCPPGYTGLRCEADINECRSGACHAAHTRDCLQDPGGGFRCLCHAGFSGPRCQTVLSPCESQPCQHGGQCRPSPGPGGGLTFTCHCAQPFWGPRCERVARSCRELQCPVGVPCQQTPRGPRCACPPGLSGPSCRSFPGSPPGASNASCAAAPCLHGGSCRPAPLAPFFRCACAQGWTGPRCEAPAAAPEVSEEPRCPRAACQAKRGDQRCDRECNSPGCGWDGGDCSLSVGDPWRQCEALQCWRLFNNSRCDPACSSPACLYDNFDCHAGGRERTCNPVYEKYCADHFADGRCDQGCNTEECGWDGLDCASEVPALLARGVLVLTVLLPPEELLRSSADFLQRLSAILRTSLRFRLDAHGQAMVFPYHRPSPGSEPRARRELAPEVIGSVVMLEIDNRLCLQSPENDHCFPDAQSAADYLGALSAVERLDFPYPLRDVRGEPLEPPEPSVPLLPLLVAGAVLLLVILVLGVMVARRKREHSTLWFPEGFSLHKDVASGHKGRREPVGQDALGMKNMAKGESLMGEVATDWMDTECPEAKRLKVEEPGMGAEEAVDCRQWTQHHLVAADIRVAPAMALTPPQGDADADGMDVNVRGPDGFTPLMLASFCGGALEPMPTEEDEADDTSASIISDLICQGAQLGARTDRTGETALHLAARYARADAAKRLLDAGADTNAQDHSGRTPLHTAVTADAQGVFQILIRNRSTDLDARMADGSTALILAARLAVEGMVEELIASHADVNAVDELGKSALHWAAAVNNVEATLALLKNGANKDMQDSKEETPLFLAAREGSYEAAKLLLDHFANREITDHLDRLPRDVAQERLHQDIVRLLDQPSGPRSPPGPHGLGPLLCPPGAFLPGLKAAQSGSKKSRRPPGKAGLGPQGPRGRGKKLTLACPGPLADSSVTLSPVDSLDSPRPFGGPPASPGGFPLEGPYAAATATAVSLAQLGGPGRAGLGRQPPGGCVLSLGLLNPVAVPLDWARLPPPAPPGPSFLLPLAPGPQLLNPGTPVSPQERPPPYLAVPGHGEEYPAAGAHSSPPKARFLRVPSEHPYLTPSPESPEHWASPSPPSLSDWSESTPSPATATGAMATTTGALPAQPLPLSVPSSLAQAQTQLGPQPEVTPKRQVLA
Chain of Torsin-1A-interacting protein 2 (Homo sapiens) (Q8NFQ8 whole entry, looked up): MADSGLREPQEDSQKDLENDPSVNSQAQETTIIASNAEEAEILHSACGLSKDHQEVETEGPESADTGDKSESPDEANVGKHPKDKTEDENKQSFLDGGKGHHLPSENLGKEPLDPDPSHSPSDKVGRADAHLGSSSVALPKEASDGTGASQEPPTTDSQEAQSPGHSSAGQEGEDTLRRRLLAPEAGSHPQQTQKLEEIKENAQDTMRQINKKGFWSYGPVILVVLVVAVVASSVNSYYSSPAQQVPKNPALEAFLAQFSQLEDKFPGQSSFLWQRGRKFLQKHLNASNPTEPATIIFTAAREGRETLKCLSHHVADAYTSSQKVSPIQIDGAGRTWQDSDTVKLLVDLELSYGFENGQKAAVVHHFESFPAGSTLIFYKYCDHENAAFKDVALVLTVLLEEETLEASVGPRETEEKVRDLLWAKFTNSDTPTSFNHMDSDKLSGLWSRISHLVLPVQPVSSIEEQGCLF

CCOC(=O)C1=CCC(c2cccn2C(=O)OC(C)(C)C)N(S(=O)(=O)c2ccc(C)cc2)C1 (stereo not given)
composite z-score [1]: 1.48 | z-score [2]: -0.0556 (inactive) | z-score [3]: 0.69 (inactive) | z-score [4]: 0.382 (inactive) | composite z-score [5]: 3.36 | z-score [6]: -0.0304 (inactive) | composite z-score [7]: 0.194 | composite z-score [8]: 0.205 | composite z-score [9]: 1 | composite z-score [10]: -0.0004

[N-]=[N+]=NCc1ccccc1[C@H]1OC(c2ccc(OCCCO)cc2)=N[C@@]1(Cc1ccccc1N=[N+]=[N-])C(=O)O
composite z-score [1]: 1.57 | z-score [2]: -0.467 (inactive) | z-score [3]: -4.46 (inactive) | z-score [4]: -1.66 (inactive) | composite z-score [5]: 2.78 | z-score [6]: -0.0765 (inactive) | composite z-score [7]: 0.359 | composite z-score [8]: 0.145 | composite z-score [9]: 1.06 | composite z-score [10]: 0.0783

COc1c(C)cc(-c2cc3c(c(CCc4ccccc4)n2)[Si](C(C)C)(C(C)C)O[C@H]3c2ccccc2)cc1C
composite z-score [1]: -0.848 | z-score [2]: 0.864 (inactive) | z-score [3]: 0.307 (inactive) | z-score [4]: 33.1 (active) | composite z-score [5]: 0.0198 | z-score [6]: -0.899 (inactive) | composite z-score [7]: -0.0519 | composite z-score [8]: 0.108 | composite z-score [9]: 0.24 | composite z-score [10]: -0.162

C=C(C(=O)CC[C@@H](OC(=O)c1ccccc1-c1ccccc1C(=O)O)c1ccc(CO)o1)C(C)C
composite z-score [1]: 1.47 | z-score [2]: -0.595 (inactive) | z-score [3]: -0.39 (inactive) | z-score [4]: -0.881 (inactive) | composite z-score [5]: 0.167 | z-score [6]: -0.249 (inactive) | composite z-score [7]: -0.19 | composite z-score [8]: 1.07 | composite z-score [9]: 1.07 | composite z-score [10]: -0.0947

CCCCCCCCCCC(O)C1C=CC2C(=O)N(C)C(=O)C2N1Nc1ccccc1 (stereo not given)
composite z-score [1]: -1.19 | z-score [2]: 0.875 (inactive) | z-score [3]: -1.53 (inactive) | z-score [4]: 0.882 (inactive) | composite z-score [5]: 0.8 | z-score [6]: -1.87 (inactive) | composite z-score [7]: -0.405 | composite z-score [8]: -0.387 | composite z-score [9]: -1.4 | composite z-score [10]: -0.247

COc1ccc(-c2cc3c(c(CCc4ccccc4)n2)[Si](C(C)C)(C(C)C)O[C@H]3c2ccccc2)cn1
composite z-score [1]: 0.469 | z-score [2]: 0.646 (inactive) | z-score [3]: -0.0525 (inactive) | z-score [4]: 1.23 (inactive) | composite z-score [5]: -0.0354 | z-score [6]: -1.12 (inactive) | composite z-score [7]: -0.213 | composite z-score [8]: 0.75 | composite z-score [9]: 0.439 | composite z-score [10]: -0.0749

O=C1O[C@H](c2ccccc2)[C@H](c2ccccc2)N2[C@H]1[C@@H](C(=O)O)[C@]1(C(=O)Nc3ccccc31)[C@H]2c1ccc(OCCO)cc1
composite z-score [1]: 1.53 | z-score [2]: -0.0404 (inactive) | z-score [3]: 0.414 (inactive) | z-score [4]: -0.303 (inactive) | composite z-score [5]: 3.27 | z-score [6]: 1.36 (inactive) | composite z-score [7]: -0.065 | composite z-score [8]: 0.286 | composite z-score [9]: 0.33 | composite z-score [10]: -0.177

C=C(CCCC)/C(=C/C[C@@H](OC(C)=O)c1ccc(OCCO)cc1)c1cc(C(=O)OC)ccc1OC
composite z-score [1]: 1.55 | z-score [2]: -0.201 (inactive) | z-score [3]: -0.52 (inactive) | z-score [4]: -0.645 (inactive) | composite z-score [5]: 2.27 | z-score [6]: 0.0811 (inactive) | composite z-score [7]: 0.0677 | composite z-score [8]: 0.0148 | composite z-score [9]: 0.467 | composite z-score [10]: -0.0828

COCCCNC(=O)[C@@]1(c2ccc([N+](=O)[O-])cc2)CC(=O)N(C2CCCCC2)[C@@H]1c1ccc(CO)cc1I
composite z-score [1]: 1.54 | z-score [2]: -0.307 (inactive) | z-score [3]: -0.314 (inactive) | z-score [4]: -0.0938 (inactive) | composite z-score [5]: 0.83 | z-score [6]: 0.556 (inactive) | composite z-score [7]: 0.0561 | composite z-score [8]: 0.39 | composite z-score [9]: 0.0429 | composite z-score [10]: -0.0967

CC[C@@H](O[Si](C#C[Si](C(C)C)(C(C)C)C(C)C)(C(C)C)C(C)C)c1cn(Cc2cccc(Cl)c2)nn1
composite z-score [1]: 0.869 | z-score [2]: 0.978 (inactive) | z-score [3]: 0.719 (inactive) | z-score [4]: 1.44 (inactive) | composite z-score [5]: -0.0557 | z-score [6]: 0.909 (inactive) | composite z-score [7]: -0.138 | composite z-score [8]: 0.523 | composite z-score [9]: 0.932 | composite z-score [10]: -0.113

O=C1C2C=CC(C(O)C(c3ccccc3)c3ccccc3)N(Nc3ccccc3F)C2C(=O)N1c1ccccc1 (stereo not given)
composite z-score [1]: 1.52 | z-score [2]: 0.504 (inactive) | z-score [3]: 0.973 (inactive) | z-score [4]: 1.75 (inactive) | composite z-score [5]: 3.58 | z-score [6]: -1.06 (inactive) | composite z-score [7]: 0.0943 | composite z-score [8]: 0.295 | composite z-score [9]: 1.02 | composite z-score [10]: 0.162

C[C@]1(C(=O)O)c2ccccc2C(=O)N(Cc2cc(C(F)(F)F)cc(C(F)(F)F)c2)[C@H]1c1ccc(CO)cc1
composite z-score [1]: 1.43 | z-score [2]: 0.652 (inactive) | z-score [3]: 0.559 (inactive) | z-score [4]: -0.754 (inactive) | composite z-score [5]: 0.834 | z-score [6]: 0.305 (inactive) | composite z-score [7]: -0.141 | composite z-score [8]: 0.414 | composite z-score [9]: 0.483 | composite z-score [10]: -0.186

COc1ccc(C(=O)Nc2ccc(CN3C(=O)[C@@]4(O[C@@H](CC(=O)N(CCO)Cc5ccccc5)[C@H]([Si](C)(C)c5ccc(OC)cc5)[C@H]4C)c4ccccc43)cc2)cc1
composite z-score [1]: 0.783 | z-score [2]: -0.884 (inactive) | z-score [3]: -0.504 (inactive) | z-score [4]: 1.94 (inactive) | composite z-score [5]: 1.5 | z-score [6]: 1.68 (inactive) | composite z-score [7]: -0.116 | composite z-score [8]: 1.55 | composite z-score [9]: 0.217 | composite z-score [10]: 0.0326

COCCOC(=O)N1C(=O)[C@@]2(c3cc(C#CCC(C(=O)OC)C(=O)OC)ccc31)[C@H](C(=O)N1CCc3cc(OC)c(OC)cc3C1)[C@H]1C(=O)O[C@H](c3ccccc3)[C@H](c3ccccc3)N1[C@@H]2c1ccccc1OCCO
composite z-score [1]: 1.53 | z-score [2]: 1.32 (inactive) | z-score [3]: 1.02 (inactive) | z-score [4]: 4.36 (inactive) | composite z-score [5]: 2.34 | z-score [6]: 1.09 (inactive) | composite z-score [7]: -0.0754 | composite z-score [8]: 1.76 | composite z-score [9]: 1.01 | composite z-score [10]: 0.0209
